Results taken from the supplement of paper PMC10338343.
± gives the standard deviation.

Tests used:
[1] = tested on: MILI (PIWIL2) piRISC loaded with L1MC piRNA (26 nt); test: pre-steady-state target cleavage rate (min^-1); guide: L1MC piRNA 5'p-UAACUAAAUACUAUGCAAGCUGUAGG; higher = faster piRNA-guided slicing of the target
In short: (§1)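 With or without 500 nM GTSF1 partner protein, 1 nM active affinity-purified piRISC carrying one synthetic guide was mixed with 0.1 nM transcribed, DNA-blocked target RNA library in HEPES–potassium acetate buffer at 33 °C for 0–8 or 0–960 min. Uncleaved targets were sequenced and normalised to depth and to weakly complementary targets, three trials were pooled, and k3 was capped at 0.0001 min^-1. The pre-steady-state cleavage rate came from a burst-and-steady-state fit.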

[2] = tested on: EfPiwi piRISC loaded with L1MC piRNA (26 nt); test: pre-steady-state target cleavage rate (min^-1); auxiliary factor: 500 nM Ephydatia muelleri Gtsf1; guide: L1MC piRNA 5'p-UAACUAAAUACUAUGCAAGCUGUAGG; MIWI and MILI are mouse PIWI proteins and EfPiwi is from a freshwater sponge; tags in brackets are library labels; higher = faster piRNA-guided slicing of the target
In short: as §1

[3] = auxiliary factor: 500 nM mouse GTSF1
[4] = auxiliary factor: none (no GTSF1)

| Sequence | pre-steady-state target cleavage rate [1, 3] | pre-steady-state target cleavage rate [1, 4] | pre-steady-state target cleavage rate [2] |
| --- | --- | --- | --- |
| UCCUGGAUCAGCUUCGCAUAGUAUUUAGUUA | 0.309 ± 0.02 | 0.00591 ± 0.0024 | – |
| UCCUGGAUGUCCUUGCAGAGUAUUUAGUUA | 0.0231 ± 0.011 | 0.00501 ± 0.0024 | – |
| UCCUGGAUGUCGUUGCAUAGUAUUUAGUUG [g2:g18:cont:t1G] | 0.1 ± 0.016 | 0.00688 ± 0.003 | – |
| UCCUGGAACAGCUUGGUAAGUAUUUAGUUA | 0.115 ± 0.014 | 0.00498 ± 0.0019 | – |
| UCCUCCUACAGCUUGCACAGUAUUUAGUUA | 0.19 ± 0.017 | 0.00767 ± 0.0021 | – |
| UCCUGCUAGAGCUUGCAAAGUAUUUAGUUA | 0.112 ± 0.012 | 0.00382 ± 0.0021 | – |
| UCCUGGAUGUCGUUGCAUAGUAUUUGGUUA | 0.145 ± 0.031 | 0.00722 ± 0.003 | – |
| UCCUGGAUGUGCAUGCAAAGUAUUUAGUUA | 0.0175 ± 0.0048 | 0.00933 ± 0.0024 | – |
| UCCUGGAUGUCCUUGCAAAGUAUUUAGUAA | 0.0311 ± 0.0099 | 0.00418 ± 0.0019 | – |
| UCCUCCAACAGCUUGCAUAGUAUUUAGUAA | 0.232 ± 0.02 | 0.00476 ± 0.0022 | – |
| UCCUGGAUCAGCUUGCAUAGUUUAUAGUUA | 0.0204 ± 0.008 | 0.00545 ± 0.0025 | – |
| UCCUGGAACAGCUUGGUAAGUAUUUAGUAA | 0.11 ± 0.017 | 0.00425 ± 0.0016 | – |
| UCCUGCUACAGCUUGCAUAGUAUUUAGUUA [g2:g25:cont:t1A] | 0.282 ± 0.019 | 0.0105 ± 0.003 | 0.0357 ± 0.011 |
| UCCUGGAACAGCUUCGCAUAGUAUUUAGUUA | 0.237 ± 0.016 | 0.00647 ± 0.0022 | 0.0367 ± 0.008 |
| UCCUGGAUAAGCUUGCAUAGUAUUUAGUUA | 0.276 ± 0.017 | 0.0122 ± 0.0029 | 0.0102 ± 0.004 |
| UCCUCCUACCAGCUUGCAUAGUAUUUAGUUA | 0.275 ± 0.017 | 0.00841 ± 0.0025 | 0.0186 ± 0.0056 |
| UCCUGGAUGAGCUUGGAUAGUAUUUAGUUA | 0.163 ± 0.011 | 0.00612 ± 0.0024 | 0.0043 ± 0.0033 |
| UCCUGGAAGACCUUGCAUAGUAUUUAGUUA | 0.212 ± 0.02 | 0.00774 ± 0.0029 | 0.00668 ± 0.003 |
| UCCUGGAACAGCUUGCAUAGUAUCUUAGUUA | 0.267 ± 0.022 | 0.00791 ± 0.0019 | 0.0187 ± 0.0064 |
| UCCUCCUACAGCAUGCAUAGUAUAUAGUUA | 0.243 ± 0.021 | 0.00579 ± 0.0023 | 0.00519 ± 0.0032 |
| UCCUCCUUGAGCUUGCAUAGUAUUUAGUAA | 0.217 ± 0.025 | 0.00389 ± 0.0017 | 0.00719 ± 0.0026 |
| UCCUGGAUGAGCUUGCAUCGUAUUUAGUUA | 0.0594 ± 0.0092 | 0.00554 ± 0.0025 | 0.00975 ± 0.0029 |
| UCCUGGUACUGCUUGCAAAGUAUUUAGUUA | 0.0806 ± 0.01 | 0.00779 ± 0.0021 | 0.0752 ± 0.027 |
| UCCUGGAUCAGCUUGCAUAGUAUUUAUGUUA | 0.133 ± 0.017 | 0.00471 ± 0.0027 | 0.0559 ± 0.02 |

| Sequence | pre-steady-state target cleavage rate [1, 3] | pre-steady-state target cleavage rate [1, 4] | pre-steady-state target cleavage rate [2] |
| --- | --- | --- | --- |
| UCCUCCUACAGCUAGCAUAGUUUUUAGUUA | 0.0658 ± 0.011 | 0.00299 ± 0.0026 | 0.00442 ± 0.0017 |
| UCCUGCAAGAGCUUGCAUAGUAUUUAGUUA | 0.292 ± 0.025 | 0.00624 ± 0.0028 | 0.0267 ± 0.0065 |
| UCCUGGUACAGCUUGCAGAGUAUUUAGUUA | 0.121 ± 0.026 | 0.00836 ± 0.0028 | 0.00371 ± 0.0027 |
| UCCUGGAUGAGCAUGCAUUGUAUUUAGUUA | 0.0714 ± 0.013 | 0.00843 ± 0.003 | 0.00289 ± 0.0022 |
| UCCUGGAACAAGCUUGCAUAGUAUUUAGUUA | 0.224 ± 0.012 | 0.0116 ± 0.003 | 0.0156 ± 0.0043 |
| UCCUCCUUGAGCUUGCAUAGUAUUUAGUUA | 0.216 ± 0.018 | 0.0051 ± 0.0021 | 0.0223 ± 0.0062 |
| UCCUGGAACAGCUUGCAUAGUAAUUUAGUUA | 0.14 ± 0.012 | 0.00593 ± 0.0025 | 0.00753 ± 0.0023 |
| UCCUGGAUGUGCUUGCAUAGUACUUAGUUA | 0.105 ± 0.022 | 0.00413 ± 0.0024 | 0.00522 ± 0.0031 |
| UCCUCCUACAGCAUGCAUAGUAUUUAGUUA | 0.316 ± 0.021 | 0.0117 ± 0.0029 | 0.0743 ± 0.019 |
| UCCUGGUAUCAGCUUGCAUAGUAUUUAGUUA | 0.252 ± 0.026 | 0.0221 ± 0.0059 | 0.0704 ± 0.018 |
| UCCUGCUACAGCUUGCAUAUUAUUUAGUUA | 0.11 ± 0.016 | 0.00413 ± 0.0024 | 0.0119 ± 0.0034 |
| UCCUCCUACAGUUUGCAUAGUAUUUAGUUA | 0.299 ± 0.013 | 0.00895 ± 0.0021 | 0.0845 ± 0.021 |
| UCCUGCUACAGGUUGCAUAGUAUAUAGUUA | 0.305 ± 0.036 | 0.00597 ± 0.0027 | 0.005 ± 0.0032 |
| UCCUGGUACAUCUUGCAUAGUAUUUAGUUA | 0.237 ± 0.018 | 0.00962 ± 0.0032 | 0.0254 ± 0.01 |
| UCCUGGUACAGCUUGCAAAGUAUUAAGUUA | 0.0919 ± 0.018 | 0.00406 ± 0.0027 | 0.00292 ± 0.0026 |
| UCCUGGAUCAGCUUUCAUAGUAUUUAGUUA | 0.204 ± 0.018 | 0.0048 ± 0.0029 | 0.0103 ± 0.0032 |
| UCCUCCUACAGCUUGCAUAGUAUUCUAGUUA | 0.316 ± 0.039 | 0.00537 ± 0.0026 | 0.00344 ± 0.0019 |
| UCCUGGUUCAGCUUGCUUAGUAUUUAGUUA | 0.199 ± 0.017 | 0.0104 ± 0.003 | 0.0145 ± 0.0054 |
| UCCUGGAUGUGCUUGCAUAGUAUUUAGUUU [g2:g20:cont:t1U] | 0.158 ± 0.016 | 0.0103 ± 0.0037 | 0.052 ± 0.017 |
| UCCUGGAUGAGCUUGCAUAGUCUUUAGUUA | 0.0764 ± 0.012 | 0.00627 ± 0.0022 | 0.0107 ± 0.0033 |
| UCCUGCUACAGCUCUGCAUAGUAUUUAGUUA | 0.25 ± 0.016 | 0.00983 ± 0.0027 | 0.0151 ± 0.0038 |
| UCCUGGAUGUCCUUGCAUAGUAUUUAGUA | 0.0747 ± 0.012 | 0.00356 ± 0.0024 | 0.00759 ± 0.0039 |
| UCCUGGUACAGCUUGCAUAGUACUUUAGUUA | 0.147 ± 0.024 | 0.00705 ± 0.0032 | 0.00549 ± 0.0027 |
